Active and inactive are the calls of the source.
Assays:
Albumin (Bos taurus) = Albumin (Bos taurus) (UniProt P02769); assay: bovine serum albumin binders on microarray, profiling panel, artefact control for SMM control protein annotation, biochemical, small-molecule microarray, Alexa647 label, 635/667 nm fluorescence (AID 1118); conditions: BSA-A647 binding, fluorescence 635 nm, higher = more signal;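 also: score merges 667 nm emission intensity and signal-to-noise per printed compound spot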
[1] = small-molecule microarray binders of probe aXIP, primary screen, biochemical, NeuroSMM set, 635/667 nm fluorescence (AID 1119); conditions: higher = more signal, called active from +8 up or from −8 down;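 also: probe is the protein aXip251-270 applied at 1 µg/mL to compound-printed slides; binding of probe to printed compounds measured as 667 nm fluorescence plus signal to noise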
[2] = small-molecule binders of probe aNOTCH3, primary screen, biochemical, small-molecule microarray, 635/667 nm fluorescence (AID 1120); conditions: higher = more signal;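 also: probe is a biotin-tagged antibody raised against NOTCH3 rather than NOTCH3 protein; score merges spot fluorescence near 667 nm with spot signal to noise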
[3] = small-molecule binders of probe aNOTCH2, primary screen, biochemical, small-molecule microarray, 635/667 nm fluorescence (AID 1121); conditions: higher = more signal;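 also: score merges feature fluorescence read at 667 nm with its signal to noise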
[4] = molecular target: Carbonic anhydrase 2 (Homo sapiens) (UniProt P00918); assay: CAII small-molecule binders, profiling panel, biochemical, small-molecule microarray, Alexa647-labelled CAII (AID 1122); conditions: CAII-A647 binding fluorescence, higher = more signal
[5] = COS7 lysate on small-molecule microarray, probe aHis, 635 nm (AID 1123); conditions: COS7 cell lysate, fluorescence, higher = more signal;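 also: z-score combines 667nm fluorescence intensity with signal-to-noise per printed compound spot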
[6] = compound binding in COS7 lysate, probe aLAP1, primary screen, cell lysate, small-molecule microarray (AID 1124); conditions: probe aLAP1, fluorescence, higher = more signal;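 also: lysate comes from COS7 cells expressing LAP1 and is applied at 0.3 µg/mL; score merges spot fluorescence near 667 nm with signal-to-noise over triplicate slides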
Sam68 (KHDRBS1) = assay: Sam68 small-molecule binders, primary screen, biochemical, small-molecule microarray, 635 nm fluorescence (AID 1125); conditions: small-molecule microarray binding, higher = more signal;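 also: score merges 667 nm channel intensity with signal to noise over triplicate slides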
[7] = tested on: Chordin-like protein 2 (CHRDL2); assay: CHRDL2 small-molecule binders, primary screen, biochemical, small-molecule microarray, 635 nm fluorescence (AID 1126); conditions: small-molecule microarray binding, fluorescence 635 nm; higher = more signal;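 also: printed compound slides probed with Chrdl2 protein at 4 µg/mL for 1 h at 4 C; score merges 667 nm emission intensity with signal to noise over three replicate slides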
[8] = molecular target: Concanavalin-A (Canavalia ensiformis) (UniProt P02866); assay: ConA small-molecule binders, primary screen, artefact control for SMM control protein annotation, biochemical, small-molecule microarray, Alexa647 label, 635 nm (AID 1127); conditions: ConA-A647 binding fluorescence, higher = more signal;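 also: z combines 667 nm emission intensity with signal-to-noise across three replicate slides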
[9] = anti-His antibody binders, primary screen, artefact control for SMM control protein annotation, biochemical, small-molecule microarray, 635 nm fluorescence (AID 1128); conditions: anti-His Alexa647 antibody binding, higher = more signal;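 also: score merges feature fluorescence with signal-to-noise for each printed compound spot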
[10] = tested on: Human papillomavirus type 1a E7 protein (residues 1-88); assay: HPV1a E7 small-molecule binders, primary screen, biochemical, small-molecule microarray, residues 1-88, 635 nm (AID 1129); conditions: small-molecule microarray binding, fluorescence 635 nm; higher = more signal
[11] = molecular target: Focal adhesion kinase 1 (Homo sapiens) (UniProt Q05397); assay: small-molecule microarray binders of FAK, primary screen, biochemical, 635/667 nm fluorescence, BSA, DTT (AID 1130); conditions: PTK2 binding, 635 nm fluorescence, higher = more signal;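 also: composite of spot emission at 667 nm and signal to noise over triplicate slides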
[12] = tested on: Fibrinogen (Alexa647-labelled); assay: fibrinogen binders on compound microarrays, profiling panel, artefact control for SMM control-protein annotation, biochemical, small-molecule microarray, 635/667 nm fluorescence (AID 1131); conditions: fibrinogen-A647 binding fluorescence, higher = more signal;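 also: z-score merges 667 nm fluorescence with per-spot signal-to-noise over triplicate slides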
[13] = molecular target: Follistatin (Homo sapiens) (UniProt P19883); assay: follistatin binders on small-molecule microarrays, primary screen, biochemical, small-molecule microarray, 635/667 nm fluorescence (AID 1132); conditions: FST binding, 635 nm fluorescence, higher = more signal
[14] = molecular target: Fibroblast growth factor 2 (Homo sapiens) (UniProt P09038); assay: FGF2 binders on small-molecule microarrays, primary screen, biochemical, small-molecule microarray, 635/667 nm fluorescence (AID 1133); conditions: small-molecule microarray binding, FGF2, fluorescence 635/667; higher = more signal
[15] = mitochondrial membrane potential change in A549 cells, profiling panel, cell-based, JC-1 fluorescence, basal, 24 h, 100 nL (AID 1138); conditions: higher = more signal;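 also: A549 lung adenocarcinoma cells under basal conditions with no added stimulus; test concentration not given here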
Lefty1 = Lefty1 binders on small-molecule microarrays, primary screen, biochemical, small-molecule microarray, 635/667 nm fluorescence (AID 1139); conditions: small-molecule microarray binding, fluorescence 635/667; higher = more signal
[16] = tested on: wheat germ agglutinin (Triticum aestivum), Alexa647-labelled; assay: wheat germ agglutinin binders on compound microarrays, profiling panel, artefact control for SMM control-protein annotation, biochemical, small-molecule microarray, 635/667 nm fluorescence (AID 1140); conditions: WGA-A647 binding, 635 nm fluorescence, higher = more signal;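 also: score merges 667 nm feature emission with signal to noise over triplicate slides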
[17] = molecular target: Luciferin 4-monooxygenase (Photinus pyralis) (UniProt P08659); assay: firefly luciferase enzyme inhibitors, primary screen, biochemical, luminescence, purified enzyme, 2006 set (AID 1141); conditions: SteadyGlo luminescence, 30 min, higher = more signal, called active from +8 up or from −8 down;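 also: cell-free assay with purified firefly luciferase at 100 ng per well in PBS; test concentration not given here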
Luciferin 4-monooxygenase (Photinus pyralis), sequence (P08659 whole entry, looked up): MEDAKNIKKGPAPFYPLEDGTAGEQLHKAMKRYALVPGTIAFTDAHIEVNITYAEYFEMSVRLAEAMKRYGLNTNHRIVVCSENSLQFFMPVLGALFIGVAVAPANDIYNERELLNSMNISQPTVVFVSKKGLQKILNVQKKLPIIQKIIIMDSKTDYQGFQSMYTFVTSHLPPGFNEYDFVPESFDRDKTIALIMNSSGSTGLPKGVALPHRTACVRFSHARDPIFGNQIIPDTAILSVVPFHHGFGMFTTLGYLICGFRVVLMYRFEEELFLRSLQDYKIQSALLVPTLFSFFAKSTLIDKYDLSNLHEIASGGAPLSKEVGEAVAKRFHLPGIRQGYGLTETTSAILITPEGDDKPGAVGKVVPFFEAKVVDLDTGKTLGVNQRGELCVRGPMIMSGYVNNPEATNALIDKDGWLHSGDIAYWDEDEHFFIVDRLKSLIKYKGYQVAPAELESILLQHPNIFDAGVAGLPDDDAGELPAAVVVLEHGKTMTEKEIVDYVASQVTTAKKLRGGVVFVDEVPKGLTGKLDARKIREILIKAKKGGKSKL

Fibroblast growth factor 2 (Homo sapiens), sequence (P09038 whole entry, looked up): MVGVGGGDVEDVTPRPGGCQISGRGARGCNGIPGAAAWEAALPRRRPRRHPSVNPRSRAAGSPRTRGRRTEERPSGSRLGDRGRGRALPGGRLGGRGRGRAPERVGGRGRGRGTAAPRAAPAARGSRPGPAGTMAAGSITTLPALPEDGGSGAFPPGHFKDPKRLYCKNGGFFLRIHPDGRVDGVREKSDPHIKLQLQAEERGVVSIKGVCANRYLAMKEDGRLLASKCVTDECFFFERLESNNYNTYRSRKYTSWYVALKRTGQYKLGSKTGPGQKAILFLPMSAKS
Focal adhesion kinase 1 (Homo sapiens), sequence (Q05397 whole entry, looked up): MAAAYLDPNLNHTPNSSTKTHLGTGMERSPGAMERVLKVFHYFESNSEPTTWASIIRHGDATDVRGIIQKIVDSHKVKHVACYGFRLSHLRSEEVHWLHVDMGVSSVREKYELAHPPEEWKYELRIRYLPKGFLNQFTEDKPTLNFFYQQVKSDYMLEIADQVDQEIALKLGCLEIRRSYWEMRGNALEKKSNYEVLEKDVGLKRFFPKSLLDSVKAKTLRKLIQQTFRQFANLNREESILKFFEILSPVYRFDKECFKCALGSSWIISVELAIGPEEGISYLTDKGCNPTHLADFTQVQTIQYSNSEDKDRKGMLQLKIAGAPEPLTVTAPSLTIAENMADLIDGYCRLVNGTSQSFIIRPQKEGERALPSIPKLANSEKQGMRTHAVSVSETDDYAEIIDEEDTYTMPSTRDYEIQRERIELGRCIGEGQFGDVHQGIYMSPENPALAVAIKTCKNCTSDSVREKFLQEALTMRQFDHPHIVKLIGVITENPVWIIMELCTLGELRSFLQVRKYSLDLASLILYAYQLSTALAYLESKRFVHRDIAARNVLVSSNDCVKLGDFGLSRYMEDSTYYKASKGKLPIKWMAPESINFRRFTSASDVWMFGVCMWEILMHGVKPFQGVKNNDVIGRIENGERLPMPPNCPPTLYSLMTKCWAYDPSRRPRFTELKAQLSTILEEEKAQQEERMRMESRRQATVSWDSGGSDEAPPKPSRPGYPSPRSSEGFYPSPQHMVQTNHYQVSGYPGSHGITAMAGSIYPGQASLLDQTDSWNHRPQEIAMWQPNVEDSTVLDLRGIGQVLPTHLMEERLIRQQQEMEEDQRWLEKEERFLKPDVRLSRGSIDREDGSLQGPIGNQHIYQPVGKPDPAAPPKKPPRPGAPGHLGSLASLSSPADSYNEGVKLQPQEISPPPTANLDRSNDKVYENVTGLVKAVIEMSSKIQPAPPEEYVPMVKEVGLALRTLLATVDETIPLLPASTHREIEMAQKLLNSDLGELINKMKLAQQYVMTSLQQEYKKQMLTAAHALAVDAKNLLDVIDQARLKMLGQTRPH
Concanavalin-A (Canavalia ensiformis), sequence (P02866 whole entry, looked up): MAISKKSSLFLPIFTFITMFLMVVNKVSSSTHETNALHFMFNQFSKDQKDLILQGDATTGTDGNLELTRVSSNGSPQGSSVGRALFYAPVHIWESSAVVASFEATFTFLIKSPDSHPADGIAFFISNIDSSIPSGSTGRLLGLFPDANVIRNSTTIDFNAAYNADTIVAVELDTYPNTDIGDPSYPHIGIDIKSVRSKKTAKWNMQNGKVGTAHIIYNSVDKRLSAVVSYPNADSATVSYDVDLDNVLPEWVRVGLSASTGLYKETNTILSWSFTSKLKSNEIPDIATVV
Follistatin (Homo sapiens), sequence (P19883 whole entry, looked up): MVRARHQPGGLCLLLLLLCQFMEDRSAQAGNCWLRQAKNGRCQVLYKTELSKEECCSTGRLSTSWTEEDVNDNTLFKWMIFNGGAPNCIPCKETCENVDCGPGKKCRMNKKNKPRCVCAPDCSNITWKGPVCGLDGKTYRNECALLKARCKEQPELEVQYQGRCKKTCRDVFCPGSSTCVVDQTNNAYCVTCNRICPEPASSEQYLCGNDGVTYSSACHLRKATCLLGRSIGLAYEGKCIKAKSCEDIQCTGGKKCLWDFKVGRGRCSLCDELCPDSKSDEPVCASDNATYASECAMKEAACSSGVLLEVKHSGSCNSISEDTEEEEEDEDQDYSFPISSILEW
Albumin (Bos taurus), sequence (P02769 whole entry, looked up): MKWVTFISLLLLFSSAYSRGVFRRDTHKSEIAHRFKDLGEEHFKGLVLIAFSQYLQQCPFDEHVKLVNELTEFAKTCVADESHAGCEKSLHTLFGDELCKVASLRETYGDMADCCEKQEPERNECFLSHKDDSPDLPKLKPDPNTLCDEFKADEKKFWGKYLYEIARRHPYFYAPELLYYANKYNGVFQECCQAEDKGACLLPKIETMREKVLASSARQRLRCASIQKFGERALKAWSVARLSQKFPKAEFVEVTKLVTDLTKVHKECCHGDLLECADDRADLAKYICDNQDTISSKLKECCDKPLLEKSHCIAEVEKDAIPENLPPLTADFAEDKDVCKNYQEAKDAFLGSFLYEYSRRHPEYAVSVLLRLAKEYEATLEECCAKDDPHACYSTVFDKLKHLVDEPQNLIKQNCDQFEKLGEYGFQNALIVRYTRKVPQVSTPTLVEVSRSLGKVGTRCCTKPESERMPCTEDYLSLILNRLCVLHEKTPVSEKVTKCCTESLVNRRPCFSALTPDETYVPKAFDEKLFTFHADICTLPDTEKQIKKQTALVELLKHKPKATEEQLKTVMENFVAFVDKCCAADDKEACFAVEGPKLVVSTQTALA

| Compound | composite z-score (Albumin (Bos taurus)) | composite Z-score [1] | composite z-score [2] | composite z-score [3] | composite z-score [4] | composite z-score [5] | composite z-score [6] | composite z-score (Sam68 (KHDRBS1)) | composite z-score [7] | composite z-score [8] | composite z-score [9] | composite z-score [10] | composite z-score [11] | composite z-score [12] | composite z-score [13] | composite z-score [14] | z-score [15] | composite z-score (Lefty1) | composite z-score [16] | z-score [17] |
| --- | --- | --- | --- | --- | --- | --- | --- | --- | --- | --- | --- | --- | --- | --- | --- | --- | --- | --- | --- | --- |
| COc1cc2c(cc1O)C(c1cccs1)N(Cc1ccc([N+](=O)[O-])o1)CC2 (stereo not given) | 0.878 | 3.03 (inactive) | 0.029 | 0.12 | 0.876 | 1.35 | 1.08 | 0.0376 | -0.57 | 0.364 | 0.737 | 0.182 | 0.215 | 0.979 | 0.257 | 0.478 | 2.32 | -0.795 | 0.839 | -2.26 (inactive) |
| O=C1O[C@@H](c2ccccc2)[C@@H](c2ccccc2)N2[C@@H](c3ccc(OCCO)cc3)[C@]3(C(=O)Nc4ccc(C#CC5=CCCCC5)cc43)[C@@H](C(=O)N3CCCCCCC3)[C@H]12 | 0.425 | 4.13 (inactive) | 1.87 | 0.988 | 0.776 | 3.59 | 1.6 | 1.28 | 1.42 | 1.13 | 1.41 | 1.23 | 1.55 | 0.772 | 1.39 | 1.09 | -1.02 | 1.55 | 1.46 | -1.13 (inactive) |
| CC(C)[Si](C#CCCCC#N)(O[C@H](c1ccccc1)c1cn(Cc2cccc(Cl)c2)nn1)C(C)C | 0.588 | 1.02 (inactive) | 0.0871 | -0.11 | 0.442 | 0.79 | -0.192 | 1.3 | 0.841 | 0.0848 | 0.822 | 0.953 | -0.213 | 0.902 | 1.13 | 0.955 | 5.27 | 0.764 | 0.276 | -0.513 (inactive) |
| COCCOC(=O)N1C(=O)[C@@]2(c3ccccc31)[C@H](C(=O)N1CCCCCCC1)[C@H]1C(=O)O[C@H](c3ccccc3)[C@H](c3ccccc3)N1[C@@H]2c1ccc(OCCO)cc1 | 0.445 | 10.1 (active) | 2.33 | 1.21 | 1.09 | 5.19 | 1.31 | 1.32 | 1.68 | 1.28 | 3.77 | 1.35 | 4.71 | 1.04 | 1.58 | 1.88 | -1.35 | 1.91 | 1.74 | -0.255 (inactive) |
| CCOC(=O)C1=C[C@@H](C(C)C)N(S(=O)(=O)c2ccc(C)cc2)[C@H]1c1ccccc1F | 0.81 | 0.594 (inactive) | 0.0576 | -0.0877 | 0.62 | 1.66 | -0.144 | 1.31 | -0.333 | 1.17 | 0.654 | 1.2 | -0.0031 | 1.02 | 0.96 | 0.307 | 2.33 | 0.187 | 0.927 | 1.82 (inactive) |
| Cc1ccc(S[C@]2(C(=O)O)CC(=O)N(C(C)C)[C@@H]2c2ccc(CO)cc2)cc1 | 0.07 | 0.264 (inactive) | -0.139 | -0.107 | 0.648 | -0.216 | 1.14 | 0.462 | -0.215 | 0.394 | 0.715 | -0.386 | 0.104 | -0.307 | 0.0281 | -0.129 | -0.233 | -0.0075 | 0.557 | 0.568 (inactive) |
| C#CCN1[C@@H](Cc2ccc(O)cc2)C(=O)O[C@H](Cc2ccccc2)[C@@H]1/C=C/C1CC1 | -0.545 | 0.228 (inactive) | 0.14 | -0.14 | 0.117 | -0.225 | 0.472 | -0.329 | 0.498 | -0.457 | -0.0341 | -0.521 | -0.102 | 0.123 | 0.623 | 0.571 | -1.76 | 0.165 | -0.202 | -0.407 (inactive) |
| COC(=O)[C@]1(Cc2ccccc2)N=C(c2ccc(OCCCO)cc2)O[C@@H]1c1ccccc1N=[N+]=[N-] | 0.165 | -0.181 (inactive) | -0.0391 | -0.122 | 0.279 | 1.59 | 0.209 | 0.3 | 0.315 | 0.666 | 1.15 | 1.2 | 0.442 | 0.863 | 1.36 | 1.29 | -1.24 | 0.83 | 0.464 | -4.8 (inactive) |
| Cc1ccc(S(=O)(=O)N2C[C@@H](C(=O)O)[C@H](Sc3ccccc3)C[C@H]2c2ccccc2)cc1 | 0.855 | -0.202 (inactive) | 0.418 | 0.0456 | 0.732 | 1.99 | 0.89 | 1.29 | -0.75 | 1.13 | 0.617 | 1.23 | 1.07 | 1.06 | 0.999 | -0.194 | -0.0335 | 0.697 | 1.03 | 1.88 (inactive) |
| COc1ccc([Si](C)(C)[C@@H]2[C@@H](CC(=O)N3CCC[C@H]3CO)O[C@]3(C(=O)N(Cc4cccc(I)c4)c4ccccc43)[C@H]2C)cc1 | -0.392 | 0.119 (inactive) | 0.175 | -0.0956 | 0.644 | 0.066 | 0.0817 | 1.31 | 1.45 | 0.938 | 2.04 | 0.781 | -0.204 | 0.591 | 1.39 | 1.76 | -0.77 | 1.64 | 0.481 | -0.368 (inactive) |
| NC(=O)[C@@H]1[C@H]2C(=O)O[C@H](c3ccccc3)[C@H](c3ccccc3)N2[C@H](c2ccc(OCCO)cc2)[C@@]12C(=O)Nc1ccc(C#CC3=CCCCC3)cc12 | 0.768 | 2.02 (inactive) | -0.0665 | 0.0086 | 0.647 | 0.558 | 0.0971 | 1.32 | 0.463 | 1.09 | 0.823 | 1.21 | 1.33 | 1.01 | 1.22 | 0.413 | -1.87 | 0.741 | 0.632 | -2.48 (inactive) |

Reference: PubChem BioAssay
